Test results reported in PubChem BioAssay (NCI).
Several values for one entry are separate records, joined by “and”; a condition that tells them apart may be missing. Identical values can stand only once. This is part of a sample that, as a whole, favours compounds with a hit. Of some 79,000 tested, about 15% had one in any assay. Activity calls are given as the source filed them. Rule as the data show it: active = growth inhibition above about 70%; inactive = the rest.

Assays:
[1] = NCI Yeast Anticancer Drug Screen. Data for the rad50 strain (AID 155);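 also: 0% = growth of vehicle-only cultures of the same strain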; settings: S. cerevisiae rad50 strain growth inhibition; at 50.0 µM; stronger effect = higher value
Method in brief: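 Yeast carrying a defined DNA repair defect were exposed to test compounds, and growth was compared with vehicle-treated controls to give percent inhibition.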

[2] = NCI Yeast Anticancer Drug Screen. Data for the mec2-1 strain (AID 157); settings: S. cerevisiae mec2-1 strain, at 50.0 µM, stronger effect = higher value
Method in brief: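 Test agents were screened against the mec2-1 yeast strain, with defined DNA repair or cell cycle alteration. Growth was scored as inhibition against vehicle-only controls.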

[3] = NCI Yeast Anticancer Drug Screen. Data for the sgs1 mgt1 strain (AID 161);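 also: 0% = growth of cultures given vehicle only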; settings: S. cerevisiae sgs1 mgt1 strain, at 50.0 µM, stronger effect = higher value
Method in brief: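 Read-out: growth inhibition vs vehicle controls. Cells: mutant yeast strain deficient in DNA damage repair.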

[4] = NCI Yeast Anticancer Drug Screen. Data for the cln2 rad14 strain (AID 165);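 also: 0% = growth equal to vehicle treated cultures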; settings: S. cerevisiae cln2 rad14 strain, at 50.0 µM, stronger effect = higher value
Method in brief: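 Growth of compound-exposed yeast (cln2 rad14 genotype) measured and expressed as inhibition relative to vehicle.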

[5] = NCI Yeast Anticancer Drug Screen. Data for the bub3 strain (AID 167); settings: S. cerevisiae bub3 mutant strain, at 50.0 µM, stronger effect = higher value
Method in brief: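 Compounds were applied to a genetically altered yeast strain carrying a cell-cycle control defect. Growth inhibition was scored against vehicle-treated controls.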

[6] = NCI Yeast Anticancer Drug Screen. Data for the mlh1 rad18 strain (AID 175); settings: S. cerevisiae mlh1 rad18 strain growth inhibition; at 50.0 µM; stronger effect = higher value
Method in brief: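 In this whole-cell yeast screen, a strain with altered DNA damage repair is challenged with compound, and its growth is measured against matched vehicle-treated controls.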

Measured: growth inhibition

O=c1cccc2n1CC1CNCC2C1 (centres undefined)
inactive: [1] 10.6% | [2] 13.4% | [3] -16.2% | [4] 7.65% | [5] 15.7% | [6] -22.1%

O=c1c2ccccc2sc2c1c(N(CCCl)CCCl)cc1ccccc12
inactive: [1] 39.2% | [2] 5.5% | [3] 20.1% | [4] 17.5% | [5] -5.85% | [6] 18.8%

CC12CCC(O)CC1CCC1C2CCC2(C)C(C3=CC(=O)OC3)CCC12O (centres undefined)
inactive: [1] -42.8% | [2] -33.6% | [3] -18.8% | [4] -10.2% | [5] -23.2% | [6] -20.1%

[NH-]C(CO)C(=O)O.[NH-]C(CO)C(=O)O.[Pd+2] (centres undefined)
inactive: [1] -8.55% | [2] -3.9% | [3] -6.15% | [4] -7.2% | [5] -5.95% | [6] 15.9%

N=C(N)c1nn[nH]n1
inactive: [1] -18.9% | [2] -5.25% | [3] -19.8% | [4] 1.75% | [5] -7.05% | [6] -27.3%

NNC(=S)NN
inactive: [1] 4.95% | [2] 4.3% | [3] 1.7% | [4] -15.4% | [5] -2.6% | [6] 35.6%

CC(C)OP(=S)(OC(C)C)SSSP(=S)(OC(C)C)OC(C)C
inactive: [1] 14.2% | [2] 3.75% | [3] 1.95% | [4] -3.1% | [5] 12.7% | [6] 6.25%

COc1ccc2n[se]nc2c1
inactive: [1] 46.4% | [2] 28.1% | [3] 26.9% | [4] 11.6% | [5] 51.6% | [6] 21%

CCn1/c(=N\N=O)sc2ccccc21
inactive: [1] -4.1% | [2] 6.05% | [3] -4.2% | [4] -23.9% | [5] -35.3% | [6] 3.6%

CCOC(=O)C1Cc2ccc(OC)cc2C2=CC(=O)CCC21 (centres undefined)
inactive: [1] -13.4% | [2] -16.9% | [3] -9.4% | [4] 1.65% | [5] 5.4% | [6] -1.15%

COc1cccc(C2(C#N)CCN(C)CC2)c1
inactive: [1] 28.1% | [2] 23.1% | [3] 22.7% | [4] -7.45% | [5] 12.7% | [6] 62.5%

N#CS.N=C=S.N=C=S.[Cu+2].[NH2-].[NH2-].[NH2-].[NH2-].c1ccc2ncccc2c1
inactive: [1] -10.4% | [2] -16.6% | [3] -24.2% | [4] 26.2% | [5] -9.6% | [6] -12.5%

OC1C2CCCCN2C[C@@H](O)[C@H]1O (some centres undefined)
inactive: [1] 16.3% | [2] 11.9% | [3] 22.1% | [4] 22.6% | [5] 12% | [6] -34%

COC(=O)C[CH2][Sn]([CH2]CC(=O)OC)([c]1ccccc1)[c]1ccccc1
inactive: [1] 7.95% | [2] 30.7% | [3] -6.7% | [4] -15.7% | [5] 14.4% | [6] -25.4%

CCCC(C)OP(=O)(OCC)OCC (centres undefined)
inactive: [1] 2.2% | [2] -2.7% | [3] -5.35% | [4] -48.4% | [5] 14.4% | [6] -3.5%

C=C(C)C1(CC(C)C)C(=O)NC(=O)NC1=O
inactive: [1] 7.4% and 2.9% | [2] 6.4% and 0.4% | [3] -7.55% and 1.75% | [4] 2.3% and -2.6% | [5] -14.8% and 8.15% | [6] -5.9% and -4.3%

CC(C)(C)C1=CC(=C(P(=O)(O)O)P(=O)(O)O)C=C(C(C)(C)C)C1=O
inactive: [1] -32.6% | [2] -12.7% | [3] -49.5% | [4] -21.9% | [5] -47.8% | [6] -34.5%

CC(C)C(NC(=O)CCl)C(=O)O (centres undefined)
inactive: [1] -9.2% | [2] -0.2% | [3] 5.75% | [4] -11.4% | [5] -2.55% | [6] 0.3%

CC(=O)Nc1ccc(NN=O)cn1
inactive: [1] 40.9% | [2] 4.7% | [3] -15.9% | [4] -7.95% | [5] -37.8% | [6] 12.2%

CNC(=O)O/N=C/c1cccc(/C=N/OC(=O)NC)c1
inactive: [1] -0.1% | [2] 14.3% | [3] 3.35% | [4] 49.5% | [5] 28.8% | [6] 11.2%

COC1=CC(=O)OC(CCc2ccccc2)C1 (centres undefined)
inactive: [1] -2.7% | [2] -5.9% | [3] -1.9% | [4] -14.2% | [5] -9.35% | [6] -4.85%

CC12CC[C]([Hg][I])(CC1)C2(C)C
active: [1] 96.5% | [2] 98.6% | [3] 99.8% | [5] 74.9% | [6] 84.8%
inactive: [4] 4.3%

CCOC(=O)C(Cc1ccc(N(CCCl)CCCl)cc1)NC(=O)C(N)CO (centres undefined)
inactive: [1] -4.05% | [2] 17.6% | [3] 4.75% | [4] -1.3% | [5] 12.3% | [6] 7.5%

CP1(=O)CCC23CCCCC21O3 (centres undefined)
inactive: [1] 7.9% | [2] -34.8% | [3] -2.3% | [4] -20.8% | [5] 11.7% | [6] -4.25%

CCNC(=O)CCl
inactive: [1] 3.75% | [2] 1.2% | [3] 21.4% | [4] -2% | [5] -0.9% | [6] 10.4%

COc1ccc(NC(=O)/C(=N/NC(N)=S)C2C(=O)NC(=S)NC2=O)c(OC)c1
inactive: [1] -17.4% | [2] -4% | [3] -4.55% | [4] -21.9% | [5] -8.9% | [6] -25%

C/C=N/Nc1ccc([N+](=O)[O-])cc1[N+](=O)[O-]
inactive: [1] 10.5% | [2] -6.35% | [3] -11.8% | [4] -14.9% | [5] 3.3% | [6] 16.8%

O=C(NC1CC1)c1c(O)[nH]c(=S)[nH]c1=O
inactive: [1] -3% | [2] -8.2% | [3] -12.8% | [4] 16.6% | [5] -6.15% | [6] -17.1%

CN(C)P1(=S)NCC(C(C)(C)C)CO1 (centres undefined)
inactive: [1] 10.2% | [2] -40.1% | [3] -10.9% | [4] 11.2% | [5] 18.5% | [6] -43.4%

CC(Cl)(Cl)[N+](=O)[O-]
inactive: [1] 33.7% | [2] -22.5% | [3] -8.05% | [4] -60.1% | [5] -10.2% | [6] 21.1%

COc1cc(C(CN)N(C)C)cc(OC)c1OC (centres undefined)
inactive: [1] -42.6% | [2] -48.7% | [3] -14.9% | [4] 14.4% | [5] -0.9% | [6] -8.65%

NNC(=S)S
inactive: [1] 27.9% and -11.3% and -7.8% | [2] 26.1% and -14.6% and -8.5% | [3] 6.1% and -1.65% and -21.6% | [4] 22.2% and -24.2% and -21.7% | [5] 26.2% and 9.35% and -27% | [6] 5.3% and -2.15% and -45.4%

CC1CCCN(C(c2ccccc2)C(O)c2ccccc2)C1 (centres undefined)
inactive: [1] 5.9% | [2] 1.35% | [3] 13.2% | [4] -19.4% | [5] 46.5% | [6] 7.6%

O=C1NC(=S)NC(=O)C1=CC1CC1
inactive: [1] 22.6% | [2] 13.8% | [3] 17.4% | [4] 19.6% | [5] 9.2% | [6] 29.6%

COC(=O)C1=C(C)N2[C@H](C(=O)O)CO[C@@]2(C)[C@H](C(=O)OC)[C@H]1c1cccc([N+](=O)[O-])c1
inactive: [1] 26.6% | [2] -8.35% | [3] 21.4% | [4] 4.25% | [5] 25.6% | [6] 22.7%

CC(C)(C1CCC(O)CC1)C1CCC(O)CC1 (centres undefined)
inactive: [1] 19.5% and 13.4% | [2] -19.5% and -13.6% | [3] -12.2% and -21.9% | [4] -12.6% and -17.6% | [5] -5.75% and -21.8% | [6] 31.4% and 16.1%

ClCCn1c(/C=C/c2nc3ccccc3n2CCCl)nc2ccccc21
inactive: [1] 26.1% | [2] 5.8% | [3] 6.1% | [4] -32.1% | [5] -3.65% | [6] 20.6%

O=c1cc(O)c2ccccc2o1
inactive: [1] 26.1% | [2] -1.55% | [3] -4.1% | [4] 15.6% | [5] -10.2% | [6] 14.3%

CC(NC1=NCCO1)c1cccs1 (centres undefined)
inactive: [1] 12.2% | [2] -2.15% | [3] -20.1% | [4] 25.9% | [5] 15.7% | [6] -12.9%
